PubChem BioAssay (NCATS)
Where “and” joins values, the source holds several entries; their conditions need not be identical. Identical values can stand only once. Unmarked numbers belong to inactive results. Records with an inconclusive call do not appear. Entries that show only a call come without a potency. Calls of active or inactive are those of the source. Unless noted, calls come from the whole dose curve; as a rule, active = well fitted curve in the direction sought with a large enough effect; inconclusive = small, poorly fitted or top-dose-only effect, or another doubt; inactive = no such curve, though single readings can be large; an effect the other way counts as inactive or inconclusive.

Experiments:
[1] = qHTS assay for small molecule disruptors of the mitochondrial membrane potential - 1 hr assay (AID 651754; calls by dose curve; note: nearly all actives have a fitted effect of over 35% in size; note: potency is the fitted concentration of half-maximal effect)
Method in brief: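 Steps: seed HepG2 cells and let attach overnight; pin-transfer compound or vehicle; incubate 1 hr at 37C; add Mito-MPS dye for 30 min; read two-channel fluorescence for monomer and aggregate forms.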

[2] = qHTS assay for small molecule disruptors of the mitochondrial membrane potential - 5 hr assay (AID 651755; calls by dose curve; note: nearly all actives have a fitted effect of over 40% in size; note: potency is the fitted concentration of half-maximal effect)
Method in brief: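 HepG2 cells (2,000/well), attached overnight, exposed to compound 5 hr at 37C, then Mito-MPS dye 30 min. Fluorescence read for monomers (490/535 nm) and aggregates (540/590 nm).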

[3] = target: Tumor necrosis factor (Homo sapiens) (UniProt P01375); assay: qHTS assay to identify small molecules that stimulate Tumor Necrosis Factor-alpha (TNF-alpha) secretion (AID 651757; active = well fitted curve in the direction sought with a large enough effect in the signal ratio; the % refers to the signal ratio)
Method in brief: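 Secreted TNF-alpha from compound-treated THP-1 cells (17 hrs, 37 C) was quantified with a homogeneous time-resolved fluorescence antibody assay.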

[4] = qHTS assay for environmental chemicals that activate the Aryl hydrocarbon Receptor (AhR) signaling pathway (AID 651777); settings: 1A2-DRE human hepatoma cells, luciferase, 24 h; activation: hits give high values; note: nearly all actives have a fitted effect of over 15% in size
Method in brief: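 1A2-DRE human hepatoma reporter line; 1,200 cells/well; cmpd or DMSO 24 h, 37 C/5% CO2; One-Glo 30 min RT; luciferase lum.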

[5] = target: Peroxisome proliferator-activated receptor alpha (Homo sapiens) (UniProt Q07869); assay: qHTS assay for small molecule agonists of the peroxisome proliferator-activated receptor alpha (PPARalpha) signaling pathway (AID 651778); settings: PathHunter PPARalpha complementation, chemiluminescence, 6 h; hits give high values
Method in brief: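 Enzyme-fragment complementation assay in which ligand-bound PPARalpha translocates and forms an active enzyme that generates chemiluminescence. Cells were plated overnight, exposed to compound for 6 hr at 37 C, and then given detection reagent for 60 min at room temperature.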

[6] = target: Nuclear receptor ROR-gamma (Homo sapiens) (UniProt P51449); assay: qHTS assay for small molecule antagonists of the retinoid-related orphan receptor gamma (ROR-gamma) signaling pathway (AID 651802);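 note: CHO cells with doxycycline-induced ROR-gamma expression; series mostly up to about 92 µM; nearly all actives have a fitted effect of over 60% in size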
Method in brief: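 Antagonism is scored as a fall in luminescence from a RORE-luciferase reporter in CHO cells expressing ROR under a TET-inducible promoter, measured 16hr after doxycycline induction in the presence of compound.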

[7] = qHTS assay for small molecule agonists of the antioxidant response element (ARE) signaling pathway measured by Nrf2-dependant transcriptional activity (AID 720636; active = well fitted curve in the direction sought with a large enough effect in the repeat runs; an effect the other way counts as inactive or inconclusive;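 note: HepG2 cells with an ARE-driven luciferase reporter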)
Method in brief: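 Cells: ARE-luc HepG2 with Nrf2-responsive luciferase. Medium contained 1% dialyzed FBS. Compound exposure lasted 16 hr at 37 C and 5% CO2, followed by ONE-Glo luciferase detection.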

[8] = qHTS assay for small molecule agonists of the antioxidant response element (ARE) signaling pathway measured by Nrf2-dependant transcriptional activity - cell viability counter screen (AID 720653; active = well fitted curve in the direction sought with a large enough effect in the repeat runs; an effect the other way counts as inactive or inconclusive); settings: ARE-bla HepG2 viability, CellTiter-Glo ATP luminescence, 16 h; hits give low values
Method in brief: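 ARE-bla HepG2 cells treated with compounds for 16 h at 37C; this counter screen measures viability as intracellular ATP by CellTiter-Glo luminescence after 30 min at room temperature.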

[9] = qHTS assay for cell viability of HEK293 cells (AID 743288); settings: ATP luminescence (CellTiter-Glo), 18 h, hits give low values; note: nearly all actives have a fitted effect of over 50% in size
Method in brief: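 HEK293 parental, 2,000 cells/well; ≥5 h pre-incubation 37 C; pintool compound addition; 18 h, 37 C; CellTiter-Glo 30 min RT; luminescence read.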

[10] = qHTS assay for cell viability of the p53RE-bla HCT-116 cell line (AID 743292); note: nearly all actives have a fitted effect of over 55% in size
Method in brief: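 HCT-116 p53RE-bla cells seeded 4,000/well; 5 h at 37 C; compound (DMSO) added; 16 h at 37 C; CellTiter-Glo added, 30 min RT; luminescence read.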

[11] = target: Nuclear receptor subfamily 1 group I member 2 (Rattus norvegicus) (UniProt Q9R1A7); assay: qHTS assay for small molecule activators of the rat pregnane X receptor (rPXR) signaling pathway (AID 651751; call rule not given here); settings: rPXR reporter cells, luciferase (One-Glo), 24 h
[12] = qHTS assay for small molecule activators of the human pregnane X receptor (PXR) signaling pathway (AID 720659; call rule not given here)
[13] = qHTS assay for small molecule antagonists of the retinoid-related orphan receptor gamma (ROR-gamma) signaling pathway - cell viability counter screen (AID 720652; active = well fitted curve in the direction sought with a large enough effect in the repeat runs; an effect the other way counts as inactive or inconclusive;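 note: CHO reporter cells with doxycycline-induced ROR-gamma expression; series mostly up to about 92 µM; compound exposure lasted 16 hr before ATP read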)
Method in brief: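 Cytotoxicity is quantified via intracellular ATP (CellTiter-Glo luminescence) in doxycycline-induced CHO ROR response element-luciferase reporter cells treated with compound for 16 hr at 37 C, 5% CO2.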

[14] = qHTS assay to identify small molecules that stimulate interleukin-8 (IL-8) secretion (AID 651758; active = well fitted activation curve with a large enough effect in the signal ratio; the % refers to the signal ratio)
Method in brief: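 THP-1 cells (2000/well) exposed to compound 16 h at 37 C; secreted IL-8 then detected by HTRF with cryptate- and XL665-labelled anti-IL-8 antibody pair after 1-3 h at room temperature.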

Nuclear receptor ROR-gamma (Homo sapiens), sequence (P51449 whole entry, looked up): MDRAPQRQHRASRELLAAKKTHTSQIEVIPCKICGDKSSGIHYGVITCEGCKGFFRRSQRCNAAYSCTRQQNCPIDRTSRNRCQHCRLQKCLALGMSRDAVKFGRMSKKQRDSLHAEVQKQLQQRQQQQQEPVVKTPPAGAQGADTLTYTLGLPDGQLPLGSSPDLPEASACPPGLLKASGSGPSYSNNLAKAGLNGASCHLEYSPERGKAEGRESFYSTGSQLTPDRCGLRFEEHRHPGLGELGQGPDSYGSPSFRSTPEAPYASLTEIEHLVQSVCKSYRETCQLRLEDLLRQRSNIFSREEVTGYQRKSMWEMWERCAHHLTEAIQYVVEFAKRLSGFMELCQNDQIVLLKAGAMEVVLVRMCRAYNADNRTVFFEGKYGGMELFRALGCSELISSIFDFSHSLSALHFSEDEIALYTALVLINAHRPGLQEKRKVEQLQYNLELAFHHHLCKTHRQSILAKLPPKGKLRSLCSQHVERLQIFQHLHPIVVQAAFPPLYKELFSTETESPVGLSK
Tumor necrosis factor (Homo sapiens), sequence (P01375 whole entry, looked up): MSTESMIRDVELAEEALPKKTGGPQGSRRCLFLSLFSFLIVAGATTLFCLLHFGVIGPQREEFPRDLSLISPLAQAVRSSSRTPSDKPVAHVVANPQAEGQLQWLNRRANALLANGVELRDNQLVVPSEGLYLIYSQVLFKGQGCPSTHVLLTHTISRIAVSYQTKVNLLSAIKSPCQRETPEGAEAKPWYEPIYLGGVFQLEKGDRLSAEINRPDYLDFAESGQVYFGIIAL
Peroxisome proliferator-activated receptor alpha (Homo sapiens), sequence (Q07869 whole entry, looked up, the tested form may be a part): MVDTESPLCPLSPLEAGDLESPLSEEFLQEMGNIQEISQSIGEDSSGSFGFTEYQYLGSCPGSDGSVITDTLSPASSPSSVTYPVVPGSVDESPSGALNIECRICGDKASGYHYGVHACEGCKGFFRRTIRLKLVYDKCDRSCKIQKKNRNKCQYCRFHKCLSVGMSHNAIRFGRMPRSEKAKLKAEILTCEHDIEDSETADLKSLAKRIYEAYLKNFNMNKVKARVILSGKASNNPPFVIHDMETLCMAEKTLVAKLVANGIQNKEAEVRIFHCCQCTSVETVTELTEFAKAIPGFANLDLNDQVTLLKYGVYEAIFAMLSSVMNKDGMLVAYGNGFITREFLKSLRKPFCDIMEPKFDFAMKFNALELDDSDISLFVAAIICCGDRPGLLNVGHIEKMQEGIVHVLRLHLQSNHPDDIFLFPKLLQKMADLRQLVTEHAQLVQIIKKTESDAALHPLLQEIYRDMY
Nuclear receptor subfamily 1 group I member 2 (Rattus norvegicus), sequence (Q9R1A7 whole entry, looked up): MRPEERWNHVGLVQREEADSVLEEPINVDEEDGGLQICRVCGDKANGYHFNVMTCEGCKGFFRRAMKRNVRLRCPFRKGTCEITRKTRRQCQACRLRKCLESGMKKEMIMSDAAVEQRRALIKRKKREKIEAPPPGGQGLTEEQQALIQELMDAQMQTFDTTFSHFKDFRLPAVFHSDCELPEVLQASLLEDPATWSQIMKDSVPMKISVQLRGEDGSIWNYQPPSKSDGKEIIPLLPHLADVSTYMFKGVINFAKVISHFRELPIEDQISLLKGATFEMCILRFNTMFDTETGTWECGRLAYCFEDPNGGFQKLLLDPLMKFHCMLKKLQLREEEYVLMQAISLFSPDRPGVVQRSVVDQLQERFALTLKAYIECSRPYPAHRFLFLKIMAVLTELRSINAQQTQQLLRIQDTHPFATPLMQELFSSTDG

| Compound | Potency [1] | Potency [2] | Potency [3] | activation [4] | max response [5] | Potency [6] | outcome [7] | max response [8] | max response [9] | Potency [10] | max response [11] | outcome [12] | Potency [13] | Potency [14] |
| --- | --- | --- | --- | --- | --- | --- | --- | --- | --- | --- | --- | --- | --- | --- |
| CC=C(Cl)Cl | inactive | inactive | inactive | -0.394% | -5.05% | inactive | inactive | -6.27% | 5.81% | inactive | -4.19% | inactive | – | – |
| Fc1ccccc1 | inactive | inactive | inactive | – | 1.57% | inactive | inactive | 8.77% | 9.93% | inactive | 3.18% | inactive | inactive | – |
| N#Cc1ccccc1 | inactive | inactive | inactive | – | -0.81% | inactive | inactive | 0.163% | 7.56% | inactive | -4.02% | inactive | – | – |
| O=C1NC(=O)c2cc([N+](=O)[O-])ccc21 | inactive | inactive | inactive | -0.349% | -3.3% | inactive | inactive | -3.07% | -4.71% | inactive | 1.8% | inactive | – | – |
| ClC/C=C/CCl | inactive | inactive | inactive | – | 1.16% | – | inactive | -6.38% | – | inactive | 5.09% | inactive | inactive | – |
| CCN(Cc1ccccc1)c1ccccc1 | inactive | inactive | – | 0.346% | 3.08% | inactive | inactive | -1.24% | -4.87% | inactive | -3.13% | inactive | – | inactive |
| CO[Si](CCCNCCC[Si](OC)(OC)OC)(OC)OC | inactive | inactive | – | -0.757% | – | inactive | inactive | -1.66% | 5.64% | inactive | 4.59% | inactive | inactive | inactive |
| C=CC(=O)OCCCC | inactive | inactive | – | 0.108% | – | inactive | inactive | -3.72% | -0.0822% | inactive | 6.31% | inactive | inactive | – |
| CCN(CC)c1cccc(O)c1 | inactive | inactive | – | 4.44% | -5.23% | inactive | inactive | 5.34% | -2.87% | inactive | 3.46% | – | inactive | – |
| CN(C)c1cccc(O)c1 | inactive | inactive | – | 6.91% | -3.12% | – | inactive | -0.49% | -2.96% | inactive | 1.23% | inactive | – | – |
| CC(C)=CCC/C(C)=C/C=O | inactive | inactive | – | 1.06% and -1.3% | -4.87% and -0.301% | inactive | inactive | -2.99% and -11.3% | -7.6% and -9.91% | inactive | -5.36% and -0.0145% | inactive | – | inactive |
| O=Cc1cccc(Br)c1 | inactive | inactive | – | 0.191% | – | inactive | inactive | 0.536% | 1.54% | inactive | 5.18% | inactive | inactive | inactive |
| Cc1ccc(C)c(N)c1 | inactive | inactive | – | -0.892% | – | inactive | inactive | 0.0142% | -4.96% | inactive | -4.19% | inactive | inactive | inactive |
| OC1CCCC1 | inactive | inactive | – | -0.947% | 1.11% | inactive | inactive | -3.18% | 3.74% | inactive | -2.46% | inactive | – | inactive |
| Cc1ccc(N(C)C)cc1 | inactive | – | inactive | 6.07% | 2.84% | – | inactive | -14.6% | -14.6% | inactive | 1.14% | inactive | inactive | inactive |
| C=C(C)C(=O)OCC(C)C | inactive | inactive | – | -0.68% | -4.6% | inactive | inactive | -3.35% | 2.75% | inactive | 5.41% | inactive | inactive | – |
| CNC(=O)c1ccccc1 | inactive | inactive | – | -0.192% | -1.17% | inactive | inactive | -3.92% | 8.06% | inactive | -4.07% | inactive | inactive | – |

| Compound | Potency [1] | Potency [2] | Potency [3] | activation [4] | max response [5] | Potency [6] | outcome [7] | max response [8] | max response [9] | Potency [10] | max response [11] | outcome [12] | Potency [13] | Potency [14] |
| --- | --- | --- | --- | --- | --- | --- | --- | --- | --- | --- | --- | --- | --- | --- |
| O=[N+]([O-])c1c(Cl)cc(Cl)cc1Cl | inactive | inactive | – | 0.0842% | 0.895% | inactive | inactive | -2.01% | 8.66% | inactive | 9.05% | inactive | inactive | – |
| C=CCn1c(=O)n(CC=C)c(=O)n(CC=C)c1=O | inactive | inactive | – | 0.438% | -0.851% | inactive | inactive | -13.5% | 8.26% | inactive | 4.89% | inactive | inactive | – |
| Nc1cc(Cl)c([N+](=O)[O-])cc1O | 33.5 µM (active) | 33.5 µM (active) | – | 6.24% | -6.88% | inactive | – | -1.27% | – | inactive | 3.19% | inactive | inactive | – |
| C[C@@H]1O[C@@H](O[C@@H]2[C@@H](O)[C@H](OCCc3ccc(O)c(O)c3)O[C@H](CO[C@@H]3O[C@H](CO)[C@@H](O)[C@H](O)[C@H]3O)[C@H]2OC(=O)/C=C/c2ccc(O)c(O)c2)[C@H](O)[C@H](O)[C@H]1O | inactive | inactive | – | – | 0.275% | inactive | inactive | -6.98% | -6.2% | inactive | 1.79% | inactive | – | – |
| CC(O)COC(C)(C)C (configuration not stated) | inactive | – | inactive | -0.0727% | -3.92% | inactive | inactive | 7.93% | -14.3% | inactive | 2.3% | inactive | inactive | inactive |
| Cc1ccc([N+](=O)[O-])c(N)c1 | inactive | inactive | – | 0.147% | -3.68% | inactive | inactive | 6.11% | -6.54% | inactive | -3.2% | inactive | – | – |
| Cc1ccccc1C=O | inactive | – | inactive | -0.786% | -2.49% | inactive | inactive | -9.4% | 5.96% | inactive | 1.66% | inactive | inactive | inactive |
| BrC(Br)C(Br)Br | inactive | inactive | – | -0.0804% | 6.41% | inactive | inactive | 0.416% | 6.64% | inactive | 0.617% | inactive | inactive | – |
| CCOC(C)(C)C | inactive | – | inactive | -0.13% | -4.96% | inactive | inactive | -6.47% | 9.83% | inactive | -4.12% | inactive | inactive | inactive |
| CCCOCC(C)OCC(C)O (configuration not stated) | inactive | inactive | – | -2.16% | -1.53% | inactive | inactive | -10.5% | -8.35% | inactive | -1.49% | inactive | – | inactive |
| CCC(C)(C)C | inactive | inactive | – | -1.03% | -1.79% | inactive | inactive | -1.09% | -11.7% | inactive | -3.38% | inactive | inactive | inactive |
| Nc1ccccc1S(=O)(=O)O | inactive | inactive | – | -0.162% | -3.61% | inactive | inactive | -0.944% | -1.86% | inactive | -0.431% | inactive | inactive | – |
| CC(=O)Nc1ccccc1C | inactive | – | inactive | -0.35% | -1.36% | – | inactive | -6.99% | -9.82% | inactive | -0.909% | inactive | inactive | inactive |
| Nc1cc(Cl)c(N)c(Cl)c1 | inactive | inactive | – | – | 1.23% and -1.85% | inactive | inactive | -6.05% and -8.26% | 3.57% and -5.3% | inactive | -6.29% and -6.62% | inactive | inactive | – |
| CNC(=O)N(c1ccccc1)c1ccccc1 | inactive | inactive | – | -0.495% | -2.12% | – | inactive | -11.7% | 1.15% | inactive | 1.74% | inactive | inactive | – |
| CCCCCCCCC/C=C/CC1CC(=O)OC1=O (configuration not stated) | inactive | – | inactive | 0.696% | 0.153% | – | inactive | -4.85% | 0.292% | inactive | -1.93% | inactive | inactive | inactive |
| NC=O | inactive | inactive | – | 1.58% | -1.01% | inactive | inactive | 6.13% | – | inactive | -1.14% | inactive | inactive | – |
